Among all 200,000 compounds or so, about 65 (0.03%) were called active.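 How the source made its calls: active means activation of at least 50% relative to the plate's high and low controls in the primary single-dose screen; inactive means activation below 50%.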 The sample as a whole holds a higher share of actives than the screen did.
Assay: compounds producing H2O2 with reducing agent – biochemical, NIH compound library profiling, artefact control for MLSCN library redox annotation, primary screen (AID 878);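 further: compound incubated with DTT at 0.8 mM final as the reducing agent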
Conditions: DTT-dependent redox cycling H2O2, phenol red/HRP absorbance; at 10 µM; active compounds read high; 100% = 100 µM peroxide control, 0% = buffer

activation, inactive:
Cc1ccc(S(=O)(=O)/N=C(/Nc2ccc3[nH]c(=O)[nH]c3c2)c2ccccc2)cc1 -0.98%
COc1ccccc1C(=O)Nc1ccc(OCc2nnc3c4ccccc4c(C)nn23)cc1 -0.13%
Cc1ccc(-n2c(SCC(=O)N/N=C/C=C/c3ccccc3[N+](=O)[O-])nc3ccccc3c2=O)cc1 0.36%
CCOC(=O)Nc1ccc(S(=O)(=O)N(C)C(C)C)cc1 0.17%
COC(=O)c1c(C)[nH]c(C(=O)/C=C/c2ccc(Cl)cc2)c1C 0.44%
COc1ccc2nc(Nc3nc(-c4ccncc4)cs3)sc2c1 -0.22%
Cc1cc(NC(=O)CSCc2ccccc2C)no1 -0.39%
CCOC(=O)c1c(C)[nH]c(=S)c(C#N)c1-c1ccccc1 -0.47%
COc1ccc(C(=O)Nc2sc(C)c(C)c2CN2CCOCC2)cc1 -0.23%
CC(CC(=O)O)CC(=O)NNC(=O)c1cccc(Br)c1 (centres undefined) 0.78%
CSc1ccc(/C=N\NC(=O)CC(=O)NC(C)C)cc1 -0.35%
Cc1cc(C)cc(NC(=O)N2CCCCCCC2)c1 -0.28%
O=C(N/N=C1\CCSC1)c1cc(Cl)ccc1O -0.43%
COc1cc(CC(=O)N/N=C/c2ccccc2)c([N+](=O)[O-])cc1OC -0.77%
CCc1cccc(C)c1NC(=O)COC(=O)Cc1ccsc1 -0.34%
CCC1CCCCN1C(=O)CSc1nc(C)cc(C)n1 (centres undefined) -1.65%
Cc1ccc(-n2c(C)cc(/C=N\NC(=O)CC(=O)NC(C)C)c2C)cc1 0.08%
CCCCN=C1C([N+](=O)[O-])=CC=C2C1=NC1(CCCCC1)N2O 0.33%
COc1ccc(S(=O)(=O)N/N=C\c2ccc(OC)c(COc3ccc(C)cc3[N+](=O)[O-])c2)cc1 0.79%
COCCCn1c(SCC(=O)Nc2ccccc2)nnc1-c1ccncc1 0.72%
CCCCC(O)(CCCC)C(=O)NN(C(=O)CCl)c1ccccc1 0.06%
O=C(NC(=S)Nc1ccc(NC(=O)c2cccs2)cc1)c1ccc([N+](=O)[O-])cc1 0.63%
CCN(CC)CCCNC(=O)Cn1cnc2sc(C)c(S(=O)(=O)N3CCN(c4ncccn4)CC3)c2c1=O -0.75%
CCOC(=O)C1=C(c2ccc(OC)cc2)C(=O)c2ccccc2C1=O 0.28%
O=C(C1CC1)N1N=C2CCCCC2C1(O)C(F)(F)F (centres undefined) -0.33%
O=C(N/N=C/c1ccco1)c1ccc(C(=O)N/N=C/c2ccco2)o1 -0.77%
C=CCn1nc(-c2ccccc2)c2c(C)onc2c1=O -0.48%
O=C(CSc1nc2ccccc2[nH]1)Nc1nc(-c2ccccc2)c(-c2ccccc2)o1 0.41%
CCC(NC(=O)c1ccccc1NC(=O)c1ccccc1)C(=O)NNC(=O)CSc1nc2ccccc2o1 (centres undefined) -0.15%
Cc1nc(NC(=O)C2CCCCC2)sc1C 1.88%
COc1ccc(CS(=O)/C(Cl)=C(/Cl)C(=O)Nc2ccc(OC)nc2)cc1 (centres undefined) 0.27%
CCCCNC(=O)CCn1c(=O)c2ccccc2n(Cc2cc(C)ccc2C)c1=O 0.21%
O=S(=O)(c1ccc(F)cc1)N1CCN(C(=S)NCc2ccco2)CC1 -0.47%
COC(=O)NNC1=CC(=O)CC(C)(C)C1 0.51%
CCN(CC)c1ccc([N+](=O)[O-])cc1C(=O)O 0.13%
O=C(CN1CCCCCC1)Nc1ccc(Br)cc1Br 0.33%
CCOC(=O)Cc1ncccc1C(=O)Nc1ccc(OC)cc1 -0.93%
Cc1ccc(S(=O)(=O)C2C(=O)NC3(C)CC2c2ccccc2O3)cc1 (centres undefined) 0.78%
CC(C)(C)C(=O)N(Cc1ccccc1)c1ccccn1 -0.82%
CC(=O)C1(C)N(O)C(C)(C)C(c2cccs2)=[N+]1[O-] (centres undefined) 0.23%
Cc1cc(NC(=O)CN2C(=O)NC(CCc3ccccc3)C2=O)no1 (centres undefined) -0.88%
FC(F)(F)c1cccc(Cc2noc(CN3CCC(N4CCCCC4)CC3)n2)c1 0.44%
CCN(CC(=O)NCc1cccs1)S(=O)(=O)c1ccc(NC(C)=O)cc1 -2.2%
COc1ccc(NC(=O)c2cc3nc(-c4ccccc4)cc(C)n3n2)cc1OC -0.08%
CC(Nc1ccccc1)c1cccnc1 (centres undefined) -1.74%
CCN1C(=O)/C(=c2\s/c(=C3\Sc4ccccc4N3C)c(=O)n2C)N(C)C1=S -0.11%
O=C(Oc1cccc(N2C(=O)C3C4c5ccccc5C(c5ccccc54)C3C2=O)c1)c1ccco1 (centres undefined) 0.92%
CCOCCCNC(=O)C(=O)NCCCOCC -0.48%
Cc1ccc(OCC(=O)OC(C)CN(C)Cc2ccccc2)cc1 (centres undefined) -0.15%
CN(C)CCCO/N=C(\c1ccccc1)c1ccncc1 0.18%
COc1ccc(N2CCN(C(=O)COc3ccc4c(C)cc(=O)oc4c3)CC2)cc1 -0.38%
CCc1nnc(NC(=O)C2CC(=O)N(c3ccc4c(c3)OCCO4)C2)s1 (centres undefined) 0.21%
CN(/C(=N/S(=O)(=O)c1cccs1)c1ccccc1)c1ccc(O)cc1 -0.71%
CN(C)/C=C(/C(=O)c1ccc(F)cc1)S(=O)(=O)c1ccc(F)cc1 -0.68%
Cc1ccc(CC(=O)Nc2ccc(OC(F)F)c(Cl)c2)cc1C 0.61%
O=c1c2ccccc2c(-c2ccccc2)nn1-c1ccccn1 -0.18%
Oc1cccc2ccc(/C=C/c3ccc(Br)s3)nc12 -0.18%
O=C(Cc1ccccc1)NNC(=O)C1CCN(c2ncccn2)CC1 -0.49%
COc1ccc(CC(=O)N2N=C(C)CC2(O)C(F)(F)F)cc1 (centres undefined) -0.18%

Reference: PubChem BioAssay AID878 (University of Pittsburgh Molecular Library Screening Center, 2007)
